Test results taken from PubChem BioAssay AID1521 (The Scripps Research Institute Molecular Screening Center, 2009).
The other results are listed elsewhere or left out. The source made the active and inactive calls.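 How the source made its calls: active means mean inhibition above the hit cutoff derived in the earlier primary screen (cut at about 25% in these data); inactive means the rest.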

Assay: reduced survival of JAK2V617F-driven Ba/F3 cells – cell-based, Ba/F3 EpoR-JAK2V617F, luminescence, triplicate, JAK2V617F inhibitor project, confirmation (AID 1521);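 further: 0% = DMSO-treated cells and 100% = JAK inhibitor I control wells; higher means lower luminescence from reduced cell ATP and viability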
Settings: Ba/F3 EpoR-JAK2V617F viability, CellTiter-Glo luminescence; at 5.6 µM; active compounds read high

In the case of `CN(C)CC1Oc2ccccc2OC1(O)c1ccccc1` (stereo unspecified), the inhibition is reported as 98.7% (active).
